USP7 inh – blocks human USP7 ubiquitin-rhodamine cleavage | inhibition, % at 20 µM | hit rate 0.3% among 47,000 | Q93009 | purified USP7, Ub-rhodamine cleavage fluorescence | AID 1645854
USP10 block – inhibitors of human USP10 deubiquitinase; inhibition, % at 20 µM; AID 1645856; Q14694; hit rate 1.1% among 47,000; purified USP10, Ub-rhodamine fluorescence, 60 min
UCHL1 block – blocks human UCHL1 ubiquitin-rhodamine cleavage; AID 1645859; inhibition, % at 20 µM; P09936; purified UCHL1, Ub-rhodamine cleavage fluorescence; hit rate 0.2% among 47,000
Target sequence (P09936 whole entry, looked up): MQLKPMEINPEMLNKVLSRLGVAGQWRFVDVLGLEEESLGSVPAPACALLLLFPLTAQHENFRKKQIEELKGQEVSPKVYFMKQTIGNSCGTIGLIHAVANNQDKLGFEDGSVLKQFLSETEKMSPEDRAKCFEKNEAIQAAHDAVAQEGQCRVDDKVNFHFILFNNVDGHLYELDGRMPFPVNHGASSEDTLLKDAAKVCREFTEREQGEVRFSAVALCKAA
USP8 block – human USP8 deubiquitinase inhibition; P40818; purified USP8, Ub-rhodamine cleavage fluorescence, 30 min; inhibition, % at 20 µM; hit rate 4.2% among 47,000; AID 1645853
* marks the source's active call; other numbers are inactive results. This is a sample that favours compounds with a hit; in the whole collection about 4.6% have one here. Rule as the data show it: active = inhibition above about 30%; inactive = the rest.

CNc1ncc(CN2CCc3cc(OC)c(OC)cc3C2c2ccncc2)cn1 (configuration not stated) was read as USP7 inh 2, USP10 block 0, UCHL1 block -2 and USP8 block -14.
For Cc1nc(CC(=O)Nc2cc(F)cc(F)c2)sc1C(=O)NC1CC1 the results were USP7 inh -5, USP10 block -3, UCHL1 block 5 and USP8 block 61*.
For Cc1nn(-c2ccccc2)c2[nH]c(=O)c(CNc3ccccc3)cc12 the results were USP7 inh 8, USP10 block 3, UCHL1 block 0 and USP8 block 4.
`COc1ccc(NC(=O)CC(=O)c2ccc([N+](=O)[O-])cc2)cc1S(=O)(=O)Nc1ccc(Cl)cc1` gave USP7 inh 18, USP10 block 49*, UCHL1 block 4 and USP8 block 58*.
Screening Cc1cc(NC(=O)c2cccc(N3CCOCC3)n2)n(-c2ccc(Cl)cc2)n1 returned USP7 inh 8, USP10 block 8, UCHL1 block 1 and USP8 block 52*.
For COc1ccccc1NS(=O)(=O)c1cc(NC(=O)CC(=O)c2ccc([N+](=O)[O-])cc2)ccc1C the results were USP7 inh 14, USP10 block 33*, UCHL1 block 9 and USP8 block 68*.
Screening CCCN1CCn2cc(S(=O)(=O)Nc3ccccc3C)cc2C1=O returned USP7 inh 5, USP10 block 3, UCHL1 block 4 and USP8 block 16.
`c1ccc(Cn2c(CNc3cccc4ccccc34)nc3ccccc32)cc1` gave USP7 inh -17, USP10 block 3, UCHL1 block 2 and USP8 block 58*.
Screening COc1ccc(NC(=O)N2CCC3(CC2)Nc2ccccc2-n2cccc23)c(OC)c1 returned USP7 inh -2, USP10 block -4, UCHL1 block 2 and USP8 block 15.
O=C(Nc1ccc(F)c(Cl)c1)C1CCN(C(=O)c2cc(-c3ccncc3)n[nH]2)CC1 was read as USP7 inh 12, USP10 block 8, UCHL1 block 9 and USP8 block 12.
COc1ccc(CNC(=O)c2nnc(C(=O)Nc3ccc(F)cc3)s2)cc1 was read as USP7 inh 9, USP10 block 17, UCHL1 block 2 and USP8 block 21.
Screening O=C(CSc1ccc2nnc(CCNS(=O)(=O)c3ccccc3)n2n1)N1CCCc2ccccc21 returned USP7 inh -1, USP10 block -1, UCHL1 block -1 and USP8 block -13.
Screening Cc1c(C#N)c2ccccc2n1CC(=O)NC1CCCCCC1 returned USP7 inh 5, USP10 block 0, UCHL1 block 0 and USP8 block -19.
O=C(CSc1ccc(-c2ccccc2)nn1)Nc1ccc(F)c([N+](=O)[O-])c1 was read as USP7 inh 19, USP10 block 29, UCHL1 block 0 and USP8 block 5.
For Cc1cc2c(cc(C(=O)NC3CC3)n2C)s1 the results were USP7 inh 0, USP10 block 0, UCHL1 block -1 and USP8 block 0.
C[C@H](NC(=O)Cc1ccccc1F)c1nc2cc(-c3ccccc3F)ncn2n1 was read as USP7 inh 6, USP10 block 40*, UCHL1 block 2 and USP8 block 39*.
`Cc1cc(Nc2ccc(C)c(Cl)c2)n2nc(-c3ccco3)nc2n1` gave USP7 inh -4, USP10 block -5, UCHL1 block -17 and USP8 block 35*.
`Cc1nccc(CN2CCc3nc4cc(-c5ccoc5C)[nH]n4c(=O)c3C2)n1` gave USP7 inh -15, USP10 block -7, UCHL1 block -14 and USP8 block -136.
Screening CCCCC/C=C/C=C/C(=O)OC1C(O)CC(c2ccc3c(c2O)C(=O)c2c(O)cc4cc(C)cc(O)c4c2C3=O)OC1C (configuration not stated) returned USP7 inh -1, USP10 block 27, UCHL1 block 19 and USP8 block 57*.
COc1cccc(CC(=O)N[C@@H](C)c2nc3cc(-c4ccc(F)cc4)ncn3n2)c1 was read as USP7 inh -3, USP10 block 0, UCHL1 block 0 and USP8 block 2.
For Cn1nccc1C(=O)N1CCC2(CC1)Nc1cccnc1-n1cccc12 the results were USP7 inh -1, USP10 block 0, UCHL1 block -1 and USP8 block -5.
For O=C(CCCc1nnc2c(=O)n(-c3cccc(F)c3)ccn12)Nc1ccccc1 the results were USP7 inh 19, USP10 block 16, UCHL1 block 9 and USP8 block 47*.
For Cc1ccccc1NC(=O)Cn1cc(S(=O)(=O)Cc2ccccc2)c2ccccc21 the results were USP7 inh 20, USP10 block 7, UCHL1 block 6 and USP8 block 35*.
Cc1ccccc1-c1noc(-c2cn(Cc3ccc(NC(=O)Cc4ccccc4)cc3)cn2)n1 was read as USP7 inh -2, USP10 block 15, UCHL1 block 0 and USP8 block 37*.
Screening CCNC(=O)c1ccc(N2CCNCC2)c(NS(=O)(=O)c2cc(C)c(C)cc2C)c1 returned USP7 inh -5, USP10 block -3, UCHL1 block 0 and USP8 block 46*.
`O=C(Nc1cc(=O)[nH]c2nc(COc3ccccc3)nn12)c1ccc(Cl)cc1` gave USP7 inh 6, USP10 block 19, UCHL1 block 1 and USP8 block 35*.
`O=C(NC1CCCCC1)C1CCCN(c2ncnc3nn(-c4ccccc4)cc23)C1` (configuration not stated) gave USP7 inh -11, USP10 block -4, UCHL1 block -14 and USP8 block -17.
For COc1ccc(Cn2nnc(C(=O)NC3CCCCC3)c2-n2cccc2)cc1 the results were USP7 inh -7, USP10 block 3, UCHL1 block 19 and USP8 block 49*.
Screening Cc1ccc(N2CC(c3nc4ccccc4n3CCCCOc3ccccc3)CC2=O)cc1 (configuration not stated) returned USP7 inh 13, USP10 block 11, UCHL1 block 8 and USP8 block 5.
`COc1ccc(CC(=O)Nc2nc(-c3ccco3)c(-c3ccco3)s2)cc1` gave USP7 inh -140, USP10 block -13, UCHL1 block -94 and USP8 block 73*.
`O=C(CN(Cc1ccccc1)S(=O)(=O)c1ccccc1)NCc1ccccc1Cl` gave USP7 inh 0, USP10 block 12, UCHL1 block 6 and USP8 block 4.
`CC(Oc1ccc(C(C)C)cc1)C(=O)Nc1nonc1-c1ccccc1` (configuration not stated) gave USP7 inh 3, USP10 block 13, UCHL1 block 2 and USP8 block 9.
NC1=NC(=Nc2cccc(S(=O)(=O)N3CCCCC3)c2)c2ccccc21 was read as USP7 inh 8, USP10 block 4, UCHL1 block 7 and USP8 block 22.
For Cn1nc(-c2ccccc2)c2c1C[C@@H]1CN(C(=O)c3cccnc3)C[C@H]21 the results were USP7 inh 6, USP10 block 0, UCHL1 block 1 and USP8 block -89.

High-throughput results: PubChem BioAssay, Buhrlage Lab, Dana-Farber Cancer Institute and Novartis Institutes for BioMedical Research (Cambridge, Mass)
